GBA activity – human lysosomal glucosylceramidase modulation | P04062 | purified enzyme, resorufin glucoside fluorescence (screen aimed at inhibitors), 20 min | Potency, µM | 1.1% of 48,000 active; in the data active = potency below about 15 µM; inconclusive = mostly about 16 µM to 33 µM;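 note: the screen sought inhibitors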
Target sequence (P04062 whole entry, looked up): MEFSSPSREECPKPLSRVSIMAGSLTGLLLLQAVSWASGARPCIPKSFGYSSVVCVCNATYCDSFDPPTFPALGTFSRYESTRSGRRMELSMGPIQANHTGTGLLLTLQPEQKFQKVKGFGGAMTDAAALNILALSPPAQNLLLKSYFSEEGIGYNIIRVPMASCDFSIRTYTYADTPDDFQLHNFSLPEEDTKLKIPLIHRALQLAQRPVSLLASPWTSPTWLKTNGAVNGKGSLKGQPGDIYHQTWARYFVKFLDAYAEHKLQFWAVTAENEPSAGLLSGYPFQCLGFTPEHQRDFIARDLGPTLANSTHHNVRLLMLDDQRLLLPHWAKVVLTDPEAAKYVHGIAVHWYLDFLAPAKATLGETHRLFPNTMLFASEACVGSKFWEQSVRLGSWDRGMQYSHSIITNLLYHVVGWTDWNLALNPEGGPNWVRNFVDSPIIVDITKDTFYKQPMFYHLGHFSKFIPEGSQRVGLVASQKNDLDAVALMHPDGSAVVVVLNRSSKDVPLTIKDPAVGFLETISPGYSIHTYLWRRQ
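Compounds titrated against 0.2 nM normal enzyme, 30 uM resorufin beta-D-glucopyranoside substrate, citrate/phosphate buffer with taurocholate and tween-20, pH 5.9. Reaction ran 20 min at room temperature; fluorescence (Ex 548/Em 600) gave AC50.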
PK Bst – pyruvate kinase (B. stearothermophilus) modulation; Potency, µM; AID 361; 1.2% of 51,000 active; purified pyruvate kinase, luminescence ATP production; ribose 5-phosphate activator present at AC10; in the data active = potency below about 11 µM; inconclusive = mostly about 12 µM to 25 µM;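 the screen sought inhibitors and activators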;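 note: scaled between full activation by ribose 5 phosphate and full inhibition by luteolin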
* = called active by the depositor; i = inactive; u = inconclusive; x = no result given. A selection: hits, their analogues and other compounds. The true share with any hit is near 2.3%. Potency is the fitted concentration of half-maximal effect.

SMILES	GBA activity	PK Bst
O=C(Nc1ccc(CN2CCOCC2)cc1)c1ccc(-c2ccc(Br)cc2)o1	x	7.1*
CC(NC(=O)c1ccnc(C(C)(C)C)c1)c1ccccc1 (stereo not given)	>77	>57
Nc1nc(-c2cccnc2)nn1C(=O)c1ccco1	>77	>57
CCOC(=O)C1=C(c2ccccc2)NC(SCC(=O)NC2CCCCC2)=C(C#N)C1c1ccco1 (stereo not given)	7.7*	>57
Cc1nc2c(c(=O)n1CC1CCCO1)c1nc3ccccc3nc1n2Cc1ccc2c(c1)OCO2 (stereo not given)	x	>26
COc1ccc(-c2nc(N)ncc2-c2csc(C)n2)c(O)c1	>77	>57
Cc1ccc(N(CC(=O)NC2CCCCCC2)S(=O)(=O)c2c(C)nn(C)c2C)cc1	15*	>57
Cc1cc(N2CCCCC2)n2ncc(-c3ccccc3)c2n1	u	3.4*
O=C(Nc1ccc(Cl)cn1)C1CCCN1S(=O)(=O)c1ccccc1 (stereo not given)	x	>26
O=C(Nc1ccccc1N1CCCC1)c1cccnc1	>77	>57
CCOC(=O)N1CCC(NC(=O)CSc2cc(=O)n(C)c3ccc(Cl)cc23)CC1	>77	>57
CCCCOc1ccc(-c2c(C#N)c(N)nc(SCC(N)=O)c2C#N)cc1	8.8*	>57
Cc1ccc(Cl)cc1N1CCN(C(=O)CN2C(=O)c3cccc4cccc2c34)CC1	>77	5.3*
COCc1nnc(NC(=O)CCc2ccccc2)s1	>77	>57
Cc1ccc(CNC(=O)c2ccccc2NC(=O)CSc2nnnn2C)cc1	>77	>57
CN=c1scc(C)n1/N=C/c1ccc2c(c1)OCO2	>77	3.2*
O=C1CC(c2cccs2)Sc2nc3ccccc3n21 (stereo not given)	>77	i
COCCN1Cc2cccc(C(=O)Nc3cccnc3)c2C1=O	>77	x
CC(=O)c1cccc(S(=O)(=O)NCC(c2ccco2)N2CCCCC2)c1 (stereo not given)	>77	>57
CCOC(=O)c1sc(N)c(C#N)c1CSc1nnc(C2CCCCC2)n1N	>77	>57
O=C(Nc1nc(-c2ccc(S(=O)(=O)N3CCCC3)cc2)cs1)c1cccs1	u	>57
O=C(CN1C(=O)NC2(CCc3ccccc32)C1=O)Nc1cc(C(F)(F)F)ccc1N1CCOCC1 (stereo not given)	x	>57
Cc1nn(-c2ccccc2)c2c1C(c1c(C)[nH]c(C#N)c1C)C(C#N)=C(N)O2 (stereo not given)	11*	>57
COc1c2c(nc3occc13)C(CCC(C)(C)O)(OC)C(O)CC2 (stereo not given)	>77	>57
CN(C)c1oc(COc2ccc(F)cc2)nc1C#N	>77	>57
SMILES	GBA activity	PK Bst
CC(=O)Nc1ccc(N/C=C/C(=O)c2ccc(C)o2)cc1	>77	i
CC1CCCC(C)N1CCNC(=O)CCn1nc(-c2ccccc2)ccc1=O (stereo not given)	>77	>57
S=C(N=Nc1ccccc1)NNc1ccccc1	x	>26
Clc1ccc(OCc2nnc(-c3ccccc3Br)o2)cc1	>77	>57
C#CCn1cnc2c(cnn2-c2ccc(C)c(C)c2)c1=O	15*	>57
O=C(Nc1nc2ccccc2[nH]1)c1ccc(F)cc1	>77	3.1*
COc1cccc(C(C(=O)NCc2ccco2)N(C(=O)Cn2nnc3ccccc32)C2CC2)c1OC (stereo not given)	>77	>57
COc1ccc2cc(C(=O)NCc3ccco3)c(=Nc3ccc(C(=O)O)cc3)oc2c1	>77	x
CCOC(=O)c1c(C)[nH]c(C(=O)COC(=O)c2ccncc2)c1C	>77	>57
COc1ccc(-c2nc(N)nc(C)c2Oc2ccccc2Br)c(O)c1	>77	1.9*
CCCc1nc2ccccc2c(=O)n1/N=C/c1ccc(O)cc1	>77	>57
Cc1cc(C)cc(N2C(=O)C3C4C=CC(C4)C3C2=O)c1 (stereo not given)	>77	>57
CCOC(=O)c1c(C)[nH]c(C(=O)C(C)OC(=O)c2cccc(OCc3c(C)noc3C)c2)c1C (stereo not given)	>77	>57
Cc1nnc(C)n1/N=C/c1ccc2c(c1)OCCO2	>77	>57
N#Cc1c(/N=C/c2cccs2)sc2c1CCCCC2	>77	1.1*
CCOC(=O)c1ccccc1NC1CC(=O)N(c2ccccc2C)C1=O (stereo not given)	>77	>57
Cc1cc(-c2csc(NC(=O)c3ccc(=O)n(C)n3)n2)c(C)n1CC1CCCO1 (stereo not given)	x	9.1*
Cc1nn(-c2ccccc2)c(Cl)c1C1C(C#N)=C(N)Oc2n[nH]c(C)c21 (stereo not given)	u	>57
COc1cccc(NC(=O)CSc2nnc(-c3cccc(OC(C)C)c3)n2N)c1	>77	>57
O=S(=O)(c1ccccc1Cl)N1CCC(O)(c2ccc3c(c2)OCO3)CC1	u	i
C#Cc1ccc(C(=O)Nc2cc(C(N)=O)ccc2N2CCOCC2)cc1	>77	x
CC(=O)Nc1ccc(SCC(=O)c2cc(C)n(Cc3cccs3)c2C)cc1	>77	>57
O=C(CSc1nc2c(cnn2-c2ccc(F)cc2)c(=O)[nH]1)N1CCCc2ccccc21	x	>57
CC(=O)NC12CC3CC(C1)CC(C(=O)OCC(=O)Nc1ncc(Cl)c(C)c1Cl)(C3)C2	>77	>57
CN=c1scc(C)n1/N=C/c1ccc(O)cc1	x	6.8*
SMILES	GBA activity	PK Bst
Cn1c(NCc2c[nH]c3ccccc23)nc2ccccc21	>77	x
COc1ccc(-c2cn3cc(Cl)ccc3n2)cc1OC	2.8*	i
Cc1cc(C)nc(N2CCC(C(=O)O)CC2)n1	>77	>57
COc1ccc(-c2cc(C(=O)N3CCCCC3)no2)cc1OC	>77	i
O=C(CN1CCN(S(=O)(=O)c2ccc(Cl)cc2)CC1)Nc1ccc2c(c1)OCCO2	>77	i
COc1ccc(C2CC(C(F)(F)F)n3ncc(C(=O)Nc4cccc(O)c4)c3N2)cc1OC (stereo not given)	x	>26
CCN(CC)C(=O)CSC1=C(C#N)C(c2cccs2)C=C(C)N1 (stereo not given)	x	>26
Cc1ccc(Cn2c(=N)n(CC(O)c3ccco3)c3ccccc32)cc1 (stereo not given)	10*	>57
CCN(CC)c1ccc(C(=O)OCC(=O)N2CCN(c3ccccc3)CC2)cc1	>77	>57
Cc1cc2c(c(=O)o1)C(C13C=CC(CC1)C3)C(C#N)=C(N)O2 (stereo not given)	>77	>57
Cc1cc2nc(-c3ccc(SCC(=O)N4CCOCC4)nc3)[nH]c2cc1C	>77	2.1*
COc1ccc(N=c2oc3cc(O)ccc3cc2C(=O)NCC2CCCO2)cc1 (stereo not given)	>77	>57
CCOC(=O)c1cc2c(ccn2C)n1CC(=O)N1CCN(c2ccccc2OC)CC1	>77	>57
Cc1cccc(N2CCN(C(=O)n3ccnc3)CC2)c1C	>77	>57
COC(=O)c1cc2c(cc1Cl)SC(=NCCCN1CCOCC1)NS2(=O)=O	8.3*	>57
C#CCNc1nc(C)nc2c1nnn2Cc1ccccc1F	>77	>57
Cc1cc(C)nc(SCc2nnc(SCc3ccccc3Cl)o2)n1	>77	>11
COc1nc2ccccc2cc1-c1noc(-c2cccnc2)n1	>77	>57
C=CCn1nnc2sc3c(c2c1=O)CCC(C)C3 (stereo not given)	>77	>57
COc1ccccc1N1CCN(c2ccc(-c3ccccc3)nn2)CC1	>77	1.6*
O=C1NC(Nc2nccs2)(C(F)(F)F)C(=O)N1CCc1ccccc1 (stereo not given)	u	>57
NC(=O)c1cc(Br)cc2c3c([nH]c12)CCCC3	u	0.69*
O=C(CSc1nnc(COc2cccc3cccnc23)o1)c1ccc(F)cc1	>77	10*
O=C(COC(=O)COc1ccc(Nc2ccccc2)cc1)NCc1ccco1	x	>57
COc1ccc(C2=Nn3c(nnc3-c3ccc(OC)cc3)SC2)cc1	u	>57

Screening data deposited in PubChem by National Center for Advancing Translational Sciences (NCATS).
